Assay results from PubChem BioAssay (Tox21).
Results filed as inconclusive are left out. Where a call stands in place of a potency, no number is given. Unmarked numbers belong to inactive results. Calls of active or inactive are those of the source. Calls come from the whole dose curve; as a rule, active = well fitted cell-killing curve with a large enough effect in the repeat runs; inconclusive = weak or mixed curves, or effect the other way; inactive = flat fitted curve, though single readings scatter.

Assay: qHTS assay to identify small molecule antagonists of the androgen receptor (AR) signaling pathway using the MDA cell line in the presence of 0.5 nM R1881 - cell viability counter screen (AID 1259242); note: nearly all actives have a fitted effect of over 45% in size
Settings: MDA-kb2 viability, CellTiter-Fluor protease fluorescence, 16 h; series mostly up to 92.4 µM
Description: U.S. Tox21 Program National Center for Advancing Translational Sciences [NCATS] NIH Chemical Genomics Center [NCGC] U.S. Environmental Protection Agency [EPA] National Institutes of Environmental Health Sciences [NIEHS] National Toxicology Program [NTP] U.S. Food and Drug Administration [FDA] Tox21 Assay Overview: Androgen receptor (AR) is an important member of the nuclear receptor family. Its signaling plays a critical role in AR-dependent prostate cancer and other androgen related diseases. Considerable attention has been given in the past decades to develop methods to study and screen for the environmental chemicals that have the potential to interfere with metabolic homeostasis, reproduction, developmental and behavioral functions. Therefore AR binding assay for screening androgen antagonists can be used to identify potential endocrine disruptors. MDA-kb2 cells (from ATCC, deposited by Wilson et al.) were used to screen for AR inhibitors against Tox21 compound libraries. These cells are human breast carcinoma cells that were stably transfected with a luciferase reporter gene under control of the MMTV promoter that contains response elements for both androgen receptor (AR) and glucocorticoid receptor (GR). The current screening for identification of AR inhibitors against Tox21 libraries used lower concentration of (0.5 nM) R1881 as a stimulator. The cytotoxicity of the Tox21 compound libraries against MDA-kb2 cell line was tested by measuring live-cell protease activity using CellTiter-Fluor assay in the same wells.
Tox21 Assay Protocol Summary: MDA-kb2 cells (cells cultured without CO2) were dispensed at 3,000 cells/well in 4 uL of culture medium into white wall/solid-bottom 1536-well plates (Corning Life Sciences, Corning, NY) using a Multidrop Combi (ThermoFisher Scientific, Waltham, MA) dispenser. After the assay plates were incubated at a 37C and 0% CO2 for 5 hr, 23 nL of compounds dissolved in DMSO, positive controls or DMSO only was transferred to the assay plate by a Pintool station (Kalypsys, San Diego, CA). The transfer of compounds was followed by the addition of 1 uL of 0.5 nM (final concentration) agonist (R1881)/culture medium using a Flying Reagent Dispenser (FRD, Aurora Discovery, San Diego, CA). The plates were incubated at 37C and 0% CO2 for 16 hr. For cytotoxicity assay, 1 uL of CellTiter-Fluor reagent (Promega Corporation, Madison, WI) was added to each well using the FRD and after 30 min incubation at 37C and 0% CO2, The fluorescence intensity was measured using ViewLux plate reader (PerkinElmer, Shelton, CT).
Potency is the fitted concentration of half-maximal effect.

Row | Compound | Potency | viability change, negative = cytotoxic
1 | O=C([O-])c1ccccn1.O=C([O-])c1ccccn1.O=C([O-])c1ccccn1.[Cr+3] | inactive | 
2 | CCCC(C)(COC(N)=O)COC(=O)NC(C)C (stereo not given) | inactive | 
3 | COc1ccc(C(=O)c2c(C)n(CCN3CCOCC3)c3ccccc23)cc1 | inactive | 
4 | C[N+]1(CCC(C(N)=O)(c2ccccc2)c2ccccc2)CCCCC1 | inactive | 
5 | CCCN(CCC)c1c([N+](=O)[O-])cc(C(C)C)cc1[N+](=O)[O-] | inactive | 
6 | C#CC(O)(C=CCl)CC (stereo not given) | inactive | 
7 | OC[P+](CO)(CO)CO | inactive | 
8 | CC(C)(C)N(NC(=O)c1ccc(Cl)cc1)C(=O)c1ccccc1 | inactive | 
9 | Nc1c(Br)cc(Br)c2c1C(=O)c1ccccc1C2=O |  | 2.34% [at 19 µM]
10 | C=CC(=O)OCC | inactive | 
11 | N#CC(C#N)=Cc1ccc(O)c(O)c1 | inactive | 
12 | O=C(O)c1ccc(=O)[nH]c1 | inactive | 
13 | CC(C)(C)CC(C)(C)c1ccc(O)cc1 | inactive | 
14 | Oc1cccc(Cl)c1 | inactive | 
15 | Cc1ccc2c(C)cccc2c1 | inactive | 
16 | CC(C)c1ccc(OP(=O)(Oc2ccc(C(C)C)cc2)Oc2ccc(C(C)C)cc2)cc1 | inactive | 
17 | O=C(O)COc1cc(Cl)c(Cl)cc1Cl | inactive | 
18 | CCCCCCCCCCCCN=C(N)N |  | -1.29% [at 3.26 µM]
19 | Cc1cccc(C)c1NC1=NCCCS1 | inactive | 
20 | CC(=O)OC(c1ccccc1)C(Cl)(Cl)Cl (stereo not given) | inactive | 

Row | Compound | Potency | viability change, negative = cytotoxic
21 | CCC1(CCC(C)C)C(=O)NC(=O)NC1=O | inactive | 
22 | CCCSP(=S)(OCC)Oc1ccc(SC)cc1 (stereo not given) | inactive | 
23 | O=C1CC[C@@]2(O)[C@H]3Cc4ccc(O)c5c4[C@@]2(CCN3CC2CC2)[C@H]1O5 | inactive | 
24 | CCOC(=O)NC(O)C(Cl)(Cl)Cl (stereo not given) | inactive | 
25 | O=C=NC1CCCCC1 | inactive | 
26 | CCOP(=O)(SC(C)CC)N1CCSC1=O (stereo not given) | inactive | 
27 | COc1cc(CC(C)N)c(OC)cc1Br (stereo not given) | inactive | 
28 | O=C(Cl)OCCOCCOC(=O)Cl | inactive | 
29 | CC(Cc1ccccc1)NCc1ccccc1Cl (stereo not given) | inactive | 
30 | CC(=O)NNc1ccccc1 | inactive | 
31 | NC(=O)CF | inactive | 
32 | N#CC1(N=NC2(C#N)CCCCC2)CCCCC1 | inactive | 
33 | O=C(O)CCCOc1ccc(Cl)cc1Cl | inactive | 
34 | O=S(=O)(Cl)Cl | inactive | 
35 | CCCCNC(=O)OCC#CI | 60.8 µM (active) | 
36 | O=C(O)c1cc(I)cc(I)c1I | inactive | 
37 | O=C(Cc1ccccc1)OCCc1ccccc1 | inactive | 
38 | CCOC(C(=O)OCCN(C)C)(c1ccccc1)c1ccccc1 | inactive | 
39 | COC1=CC(=O)O[C@@H](/C=C/c2ccc3c(c2)OCO3)C1 | inactive | 
40 | CCCC[N+](CCCC)(CCCC)CCCC | inactive | 
